Source: PubChem BioAssay
PI4K2A inh – PI4K2A (human) kinase inhibition; purified PI4K2A, ADP-Glo luminescence, 1 h; hits give low values; Q9BTU6; activity change, negative = inhibition, % at 76.9 µM; AID 1346378; actives 0.13% (n = 420,000); in the data active = activity change below about -50%; inconclusive = mostly about -30% to -49%;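 note: -100% = wells without enzyme as full effect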
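Compounds are screened against recombinant PI4K2A using PI as substrate and ATP, the latter dispensed at 300 microM. Reactions run one hour at ambient temperature before ADP-Glo detection; full inhibition defined by wells lacking enzyme.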
PKM2 activator – increases activity of human pyruvate kinase M2; Potency, µM (doses to about 57.5 µM), for inactives: at the highest dose activation, hits mostly activators; actives 0.34% (n = 260,000); AID 1631; P14618; purified PKM2, Kinase-Glo ATP luminescence, activation; response scale: 0% is enzyme alone, no compound; note: potency is the fitted concentration of half-maximal effect; nearly all actives have a fitted effect of over 55% in size
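Purified hPK-M2 (>95%) run at intermediate activity with 0.1 mM ADP and 0.5 mM PEP in 50 mM imidazole pH 7.2, KCl, MgCl2; 1 h room temperature. ATP formed read by Kinase-Glo luminescence; normalized to uninhibited and no-enzyme controls.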
TrxR1 substrate – is turned over as a substrate by rat TrxR1. O89049. purified TrxR1 substrate turnover, NADPH consumption readout. Potency, µM (highest dose often 114 µM), for the others: at the top dose activity change, negative = substrate turnover. actives 0.01% (n = 390,000). AID 588456; note: potency is the fitted concentration of half-maximal effect; nearly all actives have a fitted effect of over 50% in size
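Rat TrxR1, dispensed at 90 nM, was prereduced with 400 uM NADPH (final) for 5 min at ~22 deg C, then incubated with compound 15 min before 400 uM selenite. A first-read NADPH fluorescence drop versus no-compound background flagged substrates.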
GALK inh – inhibitors of human galactokinase. P51570. Purified GALK, Kinase-Glo residual ATP luminescence. Potency, µM (top dose mostly 57.5 µM), without a hit: at the highest dose activity change, negative = inhibition, most hits filed as inhibitors. actives 0.007% (n = 270,000). AID 1868; note: potency is the fitted concentration of half-maximal effect
Target sequence (P51570 whole entry, looked up): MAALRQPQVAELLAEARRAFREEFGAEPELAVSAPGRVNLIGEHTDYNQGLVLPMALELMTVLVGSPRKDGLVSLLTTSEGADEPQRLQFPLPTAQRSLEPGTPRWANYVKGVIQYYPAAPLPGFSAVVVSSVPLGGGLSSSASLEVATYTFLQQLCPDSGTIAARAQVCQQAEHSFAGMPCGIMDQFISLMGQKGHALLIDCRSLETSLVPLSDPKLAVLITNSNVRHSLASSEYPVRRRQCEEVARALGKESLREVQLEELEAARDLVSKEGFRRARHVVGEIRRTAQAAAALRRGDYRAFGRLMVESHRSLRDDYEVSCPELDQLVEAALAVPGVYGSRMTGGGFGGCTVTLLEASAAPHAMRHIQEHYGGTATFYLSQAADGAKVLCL
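Quantitative HTS: GALK 5 nM, ATP 35 uM, galactose 100 uM, 1 h room temperature, then luciferase-based ATP detection.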
TrxR1 inh – blocks rat thioredoxin reductase 1; O89049; actives 1% (n = 390,000); Potency, µM (top dose mostly 114 µM), without a hit: at the highest dose activity change, negative = inhibition, usual class: inhibitors; recombinant rTrxR1, NADPH fluorescence consumption, selenite substrate; note: potency is the fitted concentration of half-maximal effect; nearly all actives have a fitted effect of over 65% in size
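Rat TrxR1 (90 nM in the dispensed reagent) was pre-reduced with 400 uM NADPH for 5 min at room temperature, then incubated with compound for 15 min. After 400 uM selenite was added, NADPH fluorescence (Ex 340/Em 450 nm) was followed for 8 min.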
An asterisk follows results filed as active; i = inactive; u = inconclusive; x = not tested or not shown; [ ] = dose if it differs, or a comment. An excerpt weighted towards active compounds, which were near 1.2% of everything screened. Unless noted, calls come from the whole dose curve; as a rule, active = well fitted curve in the direction sought with a large enough effect; inconclusive = small, poorly fitted or top-dose-only effect, or another doubt; inactive = no such curve, though single readings can be large; an effect the other way counts as inactive or inconclusive. Unless noted, % is set by controls: 0 for no effect and ±100 for the full control effect.

SMILES	PI4K2A inh	PKM2 activator	TrxR1 substrate	GALK inh	TrxR1 inh
CCOC(=O)CC[C@@H]1CC[C@]2(CCCN(Cc3ccncc3)C2)O1	0	x	x	x	x
O=C1NC(=S)NC(=O)C1=Cc1ccc(Br)s1	-18	4%[11.5 µM]	2%	3%	4.5µM*
CCN(CC)CCc1c[nH]c2ccccc12	i	x	x	x	x
C[n+]1c(-c2ccccc2)c2cc(N)ccc2c2ccc(N)cc21	-20	-5%	-1%	x	40%
CCOc1ccc(N2C(=O)NC(=O)/C(=C/c3cnc(SC)nc3)C2=O)cc1	-14	-4%	-3%[57.1 µM]	-2%	4µM*
CCN1C[C@]2(C)CC[C@H](O)[C@@]34[C@@H]5C[C@@H]6[C@@H](OC)C[C@@](O)(C5[C@H]6O)[C@@H](C[C@@H]23)[C@@H]14	x	x	x	x	1%
Cc1oc(-c2ccc(Cl)cc2)nc1CS(=O)CC(=O)N1CCC2(CC1)OCCO2 (centres undefined)	-2	2%	25%	0%	50µM*
Cc1noc(C)c1C(=O)N1CCC2(CC1)Oc1ccc(F)cc1C(=O)C21CC(c2ccc(Cl)cc2)=NO1 (centres undefined)	-4	0%	4%	-2%	u
CCCc1nnc(NC(=O)CCC(=O)N2CCN(CCOC(c3ccccc3)c3ccccc3)CC2)s1	-3	-1%	-4%	-3%	2%
CN1C(=O)/C(=C\c2ccc(Br)s2)C(=O)NC1=S	-17	2%[11.5 µM]	-5%	6%	3.2µM*
CN[C@H](CC(C)C)C(=O)N[C@H]1C(=O)N[C@@H](CC(N)=O)C(=O)N[C@@H]2C(=O)N[C@H]3C(=O)N[C@H](C(=O)N[C@H](C(=O)O)c4cc(O)cc(O)c4-c4cc3ccc4O)[C@H](O)c3ccc(c(Cl)c3)Oc3cc2cc(c3O[C@@H]2O[C@H](CO)[C@@H](O)[C@H](O)[C@@H]2O[C@H]2C[C@](C)(N)[C@H](O)[C@H](C)O2)Oc2ccc(cc2Cl)[C@H]1O	-4	x	9%[57.1 µM]	x	9%[57.1 µM]
C#CC(O)(C=CCl)CC (centres undefined)	-1	x	x	x	x
O=C(Nc1ccc2c(c1)OCO2)c1cccn(Cc2ccc(F)cc2)c1=O	-2	x	-7%[57.1 µM]	x	2%[57.1 µM]
O=C1NC(=O)C(=Cc2cc3c(cc2[N+](=O)[O-])OCO3)C(=O)N1	-10	-3%	9%	-1%	8.9µM*
CCOCCOC(C)=O	i	x	x	x	x
CC1=C(O)C(=O)C=C2C1=CC=C1C2(C)CCC2(C)C3CC(C)(C(=O)O)CCC3(C)CCC12C (centres undefined)	-27	x	-14%	x	20µM*
N#CC1(c2ccccc2)CCN(C2CC(=O)N(c3ccc4c(c3)OCO4)C2=O)CC1 (centres undefined)	-2	13%	5%	-1%	71µM*
COc1cc(CC(C)N)cc(OC)c1OC (centres undefined)	i	x	x	x	x
CNC(=O)Oc1ccc(-c2cn3cc(Cl)ccc3n2)cc1	-9	-14%	39%	0%	22µM*
CN1C(=O)NC(=O)/C(=C/c2ccc([N+](=O)[O-])s2)C1=O	-24	14%	-5%	-2%	u
C[C@H](N)[C@H](O)c1ccc(O)c(O)c1	-22	x	x	x	x
O=C(CSc1ccc(-c2ccco2)nn1)Nc1ccccc1	-3	14µM*	7%[57.1 µM]	-2%	20µM*
N#Cc1c(/N=C/C2C(=O)NC(=S)NC2=O)sc2c1CCCC2	-15	4%	-5%	0%	22µM*
CCOc1ccc(N2C(=O)NC(=O)/C(=C\c3ccccc3[N+](=O)[O-])C2=O)cc1	-13	8%	1%	1%	8.9µM*
CCOC(=O)CC[C@@H]1CC[C@]2(CCCN(Cc3ccccn3)C2)O1	-6	x	x	x	x
SMILES	PI4K2A inh	PKM2 activator	TrxR1 substrate	GALK inh	TrxR1 inh
O=C1NC(=O)N(c2ccc(F)cc2)C(=O)/C1=C/c1ccsc1	-8	3%	1%[57.1 µM]	7%	u
CCN1C(=O)C(=Cc2ccc(C)s2)C(=O)N(CC)C1=S	-5	2%	-4%	x	14µM*
Cc1ccc(S(=O)(=O)Oc2ccccc2C=C2C(=O)NC(=O)NC2=O)cc1	-17	x	x	x	x
S=P(Nn1cnnc1)(c1ccc(Br)cc1)c1ccc(Br)cc1	-12	28µM*	4%[57.1 µM]	-2%	24%[57.1 µM]
O=C(CCN1CC2CCC(CC2)C1)c1cccs1	2	x	7%[11.4 µM]	x	0.45µM*
Cc1ccccc1N1C(=O)NC(=O)/C(=C\c2cc(Br)c(N3CCOCC3)o2)C1=O	-21	-3%	-29%	0%	22µM*
CC(=O)NC(Cc1ccc(N(CCCl)CCCl)cc1)C(=O)O (centres undefined)	-5	-4%	9%[57.1 µM]	-4%	32µM*
CCOc1ccc(N2C(=O)/C(=C\c3cccs3)C(=O)NC2=S)cc1	-26	u	23%[57.1 µM]	-2%	22µM*
Cc1ccc2c(c1Cl)NC(C(=O)O)C1CC(Sc3ccccc3[N+](=O)[O-])C(Cl)C21 (centres undefined)	3	-5%	6%[57.1 µM]	-1%	u
O=C1NC(=O)C(=Cc2ccccc2Oc2ccc(F)cc2)C(=O)N1	u	0%	-4%[57.1 µM]	-3%	13µM*
O=c1c(C2CC(c3ccc(-c4ccc(Br)cc4)cc3)Cc3ccccc32)c(O)sc2ccccc12 (centres undefined)	-7	x	x	x	x
CC(=O)OCC1=C(C(=O)O)N2C(=O)[C@@H](N)[C@H]2SC1	i	x	x	x	x
N#CC1(c2ccccc2)CCN(C2CC(=O)N(c3ccc(F)cc3)C2=O)CC1 (centres undefined)	0	-6%	1%	2%	13%
O=C1NC(=O)N(CC2CCCO2)C(=O)/C1=C/c1cccs1 (centres undefined)	-14	14%	10%	-2%	-20%
C[C@@H](C1CC[C@@]2(O)C3=CC(=O)[C@@H]4C[C@@H](O)[C@@H](O)C[C@]4(C)[C@H]3CC[C@]12C)[C@H](O)CCC(C)(C)O (some centres undefined)	x	x	-1%	x	7%
COc1ccc(-c2cc3nc(C)c(CCC(=O)N4CCN(c5cc(C)ccc5C)CC4)c(C)n3n2)c(OC)c1	-8	x	18%	x	41%
O=C(O)CCCc1ccc(N(CCCl)CCCl)cc1	1	-2%	12%[57.1 µM]	0%	50µM*
CCc1nnc(NC(=O)CSc2ccc(-c3ccco3)nn2)s1	3	16µM*	6%	-2%	14%[57.1 µM]
CCN1C(=O)C(=Cc2cc(C)n(C3CC3)c2C)C(=O)N(CC)C1=S	-2	-3%	-6%	1%	u
CSc1nc(N)c(N=Nc2ccc([As](=O)(O)O)cc2)c(=O)[nH]1	-11	-5%	6%[57.1 µM]	2%	4µM*
O=C1NC(=O)C(=Cc2ccccc2[N+](=O)[O-])C(=O)N1	-8	x	6%	x	7.9µM*
Cc1cccc(N2C(=O)NC(=O)/C(=C/c3cc4c(cc3[N+](=O)[O-])OCO4)C2=O)c1	-28	11%	9%[57.1 µM]	3%	7.1µM*
O=C1NC(=O)C(=Cc2csc3ccccc23)C(=O)N1	u	u	7%[57.1 µM]	-2%	u
CC1=NN(c2ccccc2)C(=O)C1/C=C1/C(=O)NC(=O)N(c2cccc(C)c2)C1=O (centres undefined)	x	-3%	x	-2%	x
